{
  "source": "the OligoGym collection",
  "data": [
    {"biological_target": "MPHOSPH9", "experiment": "pooled miR-30 sensor sort-seq; sequence = guide strand", "settings": "shRNA", "values": [
      {"sequence": "TTGTTTAGAAACAAGCTGCTTC", "sensor-assay potency score (higher = more potent)": 0.601},
      {"sequence": "TTGCTTGTGAAAATGAGTCTAT", "sensor-assay potency score (higher = more potent)": -0.111},
      {"sequence": "TTGTTGATGAACTTCCAGGTGA", "sensor-assay potency score (higher = more potent)": -0.421},
      {"sequence": "TTACAATGTAGAACAAGTCTAT", "sensor-assay potency score (higher = more potent)": 0.128},
      {"sequence": "TATTTGTTTAGAAACAAGCTGC", "sensor-assay potency score (higher = more potent)": 0.128},
      {"sequence": "TAGATCTTGAACCTCCATCTTC", "sensor-assay potency score (higher = more potent)": -0.263},
      {"sequence": "TTAAAGACACATGACACTCTTC", "sensor-assay potency score (higher = more potent)": 0.499},
      {"sequence": "TTTGGTGACACATCTGTGGAAG", "sensor-assay potency score (higher = more potent)": -0.32},
      {"sequence": "TTGAGCTTCTTTATCATCTGAG", "sensor-assay potency score (higher = more potent)": 0.656},
      {"sequence": "TTTATCAACAAGCTTGTTGATG", "sensor-assay potency score (higher = more potent)": -0.498},
      {"sequence": "TTCATCTACAGTGTTGACCGAG", "sensor-assay potency score (higher = more potent)": 0.377},
      {"sequence": "TAACGTAGGATCTAGAGTCAGG", "sensor-assay potency score (higher = more potent)": -0.553}
    ]},
    {"biological_target": "MPST", "experiment": "pooled miR-30 sensor sort-seq; sequence = guide strand", "settings": "shRNA", "values": [
      {"sequence": "TACCACTCCACCCAGGAGCCAT", "sensor-assay potency score (higher = more potent)": -1.23},
      {"sequence": "TGAAGAAACACTCTCTTGGTGA", "sensor-assay potency score (higher = more potent)": -0.0211},
      {"sequence": "TTGATGTCCTCGTAGGTCTTGA", "sensor-assay potency score (higher = more potent)": -0.443},
      {"sequence": "TTCTCCTTGATGTCCTCGTAGG", "sensor-assay potency score (higher = more potent)": -1.08},
      {"sequence": "TCGATGTCGAAGAAAGCGGCGC", "sensor-assay potency score (higher = more potent)": -0.934},
      {"sequence": "TCGTAGGTCTTGATGAAGGCGG", "sensor-assay potency score (higher = more potent)": -0.615},
      {"sequence": "TTCTCCTGGAACAGATGGCGGA", "sensor-assay potency score (higher = more potent)": -0.871},
      {"sequence": "TAGGTCTTGATGAAGGCGGGGT", "sensor-assay potency score (higher = more potent)": 0.122},
      {"sequence": "TTAGACAGGTCCACTTTCTTCT", "sensor-assay potency score (higher = more potent)": 0.441},
      {"sequence": "TTGAGTGAAGAAACACTCTCTT", "sensor-assay potency score (higher = more potent)": 0.653},
      {"sequence": "TGAGTGAAGAAACACTCTCTTG", "sensor-assay potency score (higher = more potent)": -1.53},
      {"sequence": "TCGTAGATCACGACGTGGGTGG", "sensor-assay potency score (higher = more potent)": -0.279}
    ]},
    {"biological_target": "MPZL1", "experiment": "pooled miR-30 sensor sort-seq; sequence = guide strand", "settings": "shRNA", "values": [
      {"sequence": "TATTCTCTTAATTCTTTCGGAT", "sensor-assay potency score (higher = more potent)": -0.74},
      {"sequence": "TTGACATCACAGATATAGGTGC", "sensor-assay potency score (higher = more potent)": 0.0652},
      {"sequence": "TAACTGTGCATATATGACTGGG", "sensor-assay potency score (higher = more potent)": -0.763},
      {"sequence": "ATATTTTCTATGTTGATTGATG", "sensor-assay potency score (higher = more potent)": -0.933},
      {"sequence": "TTGTGTACCATTTGCCACGAAG", "sensor-assay potency score (higher = more potent)": -1.44},
      {"sequence": "TACACCACAGACTCTGACTTGT", "sensor-assay potency score (higher = more potent)": 0.413},
      {"sequence": "TTTTCTACGACATAGAGCCTAA", "sensor-assay potency score (higher = more potent)": -0.79},
      {"sequence": "TATTTATACATATCCTTTGTAC", "sensor-assay potency score (higher = more potent)": -0.807},
      {"sequence": "TTTGACATCACAGATATAGGTG", "sensor-assay potency score (higher = more potent)": 0.376},
      {"sequence": "TTTCTATGTTGATTGATGCATC", "sensor-assay potency score (higher = more potent)": -0.949},
      {"sequence": "TTTTCTATGTTGATTGATGCAT", "sensor-assay potency score (higher = more potent)": -0.358},
      {"sequence": "TTTTTCTACGACATAGAGCCTA", "sensor-assay potency score (higher = more potent)": -0.173}
    ]}
  ]
}
